# Rows were chosen to be rich in hits. Some 9.2% of all compounds tested hit in one or more screens of this group.
# FLuc modulator = qHTS profiling assay for firefly luciferase inhibitor/activator using purifed enzyme and Km concentrations of substrates (counterscreen for miR-21 project) | purified FLuc, Km substrates, luminescence inhibition | AID 588342, 2011 | Potency, µM (doses to about 57.5 µM), usual class: inhibitors | 360,000 tested, 6.9% active; also: nearly all actives have a fitted effect of over 55% in size
# Target sequence (P08659 whole entry, looked up): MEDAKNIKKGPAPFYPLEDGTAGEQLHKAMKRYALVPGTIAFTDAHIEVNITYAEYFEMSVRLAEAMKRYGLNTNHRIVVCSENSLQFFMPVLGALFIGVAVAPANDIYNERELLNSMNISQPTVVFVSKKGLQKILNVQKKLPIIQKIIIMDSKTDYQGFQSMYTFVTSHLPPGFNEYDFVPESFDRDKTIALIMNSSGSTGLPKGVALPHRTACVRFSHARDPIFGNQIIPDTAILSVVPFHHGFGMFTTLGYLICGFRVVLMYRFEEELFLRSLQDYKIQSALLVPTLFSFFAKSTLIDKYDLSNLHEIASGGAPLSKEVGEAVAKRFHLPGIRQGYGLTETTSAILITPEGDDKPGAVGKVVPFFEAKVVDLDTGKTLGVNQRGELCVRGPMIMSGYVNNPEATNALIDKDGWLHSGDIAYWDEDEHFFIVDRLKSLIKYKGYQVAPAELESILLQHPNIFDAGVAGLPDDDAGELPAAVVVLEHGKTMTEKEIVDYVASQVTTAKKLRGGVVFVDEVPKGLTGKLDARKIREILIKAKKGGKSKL
#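 Purified P. pyralis luciferase (10nM final) with 10uM D-luciferin and 10uM ATP (Km levels) in 50mM Tris acetate pH 7.5, 10mM Mg acetate, 0.01% Tween-20, 0.05% BSA; qHTS 6-point titration, ~60 µM downward; luminescence read.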
# Rab9 prom act = qHTS Assay for Rab9 Promoter Activators; Huh7 Rab9 promoter-luciferase reporter, luminescence, 24 h; Potency, µM (top dose mostly 9.22 µM), actives largely listed as activators; 320,000 tested, 2.8% active; also: nearly all actives have a fitted effect of over 60% in size
#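 Huh7 reporter line, Rab9 promoter upstream of luciferase. Compound exposure 24 h at 37 °C in reduced-serum medium with 10% FBS. Read-out: luminescence.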
# ELG1 DNA repair = qHTS screen for small molecules that inhibit ELG1-dependent DNA repair in human embryonic kidney (HEK293T) cells expressing luciferase-tagged ELG1; 330,000 tested, 2.3% active; HEK293T ELG1-luciferase reporter, luminescence, 16 h; DNA damage induced by 5-fluorouridine; AID 504467, 2011; Potency, µM (highest dose often 46.1 µM), hits mostly inhibitors; also: nearly all actives have a fitted effect of over 55% in size
#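 Quantitative HTS, concentration-response format. 2,000 cells/well co-treated with 5-fluorouridine and compound, 16 hr in 5% CO2 at 37 °C; ONE-Glo luminescence read after 30 min.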
# ELG1 genotoxic = qHTS screen for small molecules that induce genotoxicity in human embryonic kidney (HEK293T) cells expressing luciferase-tagged ELG1; Potency, µM (highest dose often 46 µM), actives largely listed as activators; HEK293T ELG1-luciferase reporter, luminescence, 16 h; 330,000 tested, 1.3% active; also: nearly all actives have a fitted effect of over 60% in size
#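 Step 1: seed 2,000 HEK293T ELG1-luciferase cells per well. Step 2: add compound or DMSO, incubate 16 hr at 37 °C. Step 3: ONE-Glo, 30 min at room temperature, read luminescence.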
# NPC1 promoter act = qHTS Assay for NPC1 Promoter Activators. Huh7 NPC1 promoter luciferase reporter, 24 h. Potency, µM (top dose mostly 9.22 µM), usual class: activators. 320,000 tested, 2.4% active; also: nearly all actives have a fitted effect of over 60% in size
#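 Readout is luciferase luminescence, reflecting NPC1 promoter activation in stably transfected Huh7 cells after 24 h compound exposure at 37 °C in reduced-serum medium with 10% FBS.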
# SMN2 splice up = qHTS Assay for Enhancers of SMN2 Splice Variant Expression; HEK293 SMN2-luciferase splicing reporter, luminescence, 30-36 h; Potency, µM (doses to about 46.1 µM), usual class: activators; 210,000 tested, 2.8% active; AID 1458, 2008; also: nearly all actives have a fitted effect of over 55% in size
#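 HEK293 cells carry an SMN2 […]–luciferase reporter in which exon 7 inclusion puts luciferase in frame. Cells were plated 10-12 h before compound addition, then incubated 30-36 h at 37C. ONE-Glo luminescence was read; sodium butyrate at 4.5 mM final served as control.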
# A number is an active result; – = inactive; ? = inconclusive; · = not tested or not shown; [ ] = dose if it differs, or a comment. Calls follow the shape of the dose curve; as a rule, active = well fitted curve in the direction sought with a large enough effect; inconclusive = small, poorly fitted or top-dose-only effect, or another doubt; inactive = no such curve, though single readings can be large; an effect the other way counts as inactive or inconclusive.
SMILES,FLuc modulator,Rab9 prom act,ELG1 DNA repair,ELG1 genotoxic,NPC1 promoter act,SMN2 splice up
O=C(N/N=C/c1coc2ccccc2c1=O)c1ccc(Cl)cc1,–,–,–,–,–,·
Cc1nn(Cc2ccccc2Cl)c2sc(C(=O)NC(C)(C)C)cc12,–,–,–,–,–,–
Cc1ccc(S(=O)(=O)N2CCOCC2)cc1NC(=O)COC(=O)CNC(=O)c1ccc(C(C)(C)C)cc1,0.95µM,–,?,–,–,?
Cc1nn(CCCC(=O)Nc2cccc(F)c2)c(=O)c2c1sc1ccccc12,15.1µM,·,·,·,·,·
CCOC(=O)C(=O)Nc1cccc(C(=O)OCC)c1,–,–,–,–,–,–
O=C(/C=C1\NCC2c3ccccc3CCN2C1=O)c1ccccc1 (centres undefined),1.2µM,3.55µM,–,–,3.98µM,2.82µM
CC(=O)c1ccc(NC(=O)c2noc3c2CCCCC3)cc1,7.57µM,2µM,?,2.91µM,1.12µM,8.91µM
CC1CCCC(NC(=S)NC(=O)c2ccccc2Br)C1C (centres undefined),–,–,?,–,–,–
Cc1nc2ccc(C(=O)OCc3nnc(-c4ccccc4)o3)cc2nc1C,–,–,–,–,–,·
COc1cc(-c2cc(=O)c3c(O)cc(O)cc3o2)ccc1O,15µM,–,?,?,–,·
COc1ccc2c(c1)/C(=N/OC(=O)c1cccs1)CCC2,27µM,–,?,–,–,–
C/C(O)=C1\C(=O)[C@@H]2[C@H]3c4c[nH]c5cccc(c45)C[C@H]3C(C)(C)N2C1=O,·,·,·,·,·,–
COc1ccc(C(=O)N2CC3(CC(c4cccc(NC(=O)COc5ccc(Cl)cc5)c4)=NO3)C[C@@H]2C(N)=O)cc1 (some centres undefined),11µM,–,?,–,–,·
CC(=O)N/C(=C/c1ccc2c(c1)OCO2)C(=O)NCCO,–,–,–,–,–,–
CCC(Cn1nnc2ccccc2c1=O)NC(=O)Nc1ccc(C)cc1C (centres undefined),–,·,·,·,·,–
CCN(CC)S(=O)(=O)c1ccc(N2CCN(C)CC2)c(NC(=O)c2cc(=O)c3ccccc3o2)c1,–,–,–,–,–,·
COc1ccccc1N1CCN(c2ccc(=O)n(CC(=O)NCc3ccc(F)cc3)n2)CC1,–,·,·,·,·,·
Cc1ccccc1NC(=O)c1ccc2c(c1)C(=O)N(CC(C)C)C2=O,–,–,–,–,–,·
COc1ccc(Cc2nc3ccc(C(=O)NCc4cc(C)no4)cc3o2)cc1,13.5µM,3.55µM,?,16.4µM,3.98µM,·
O=C(Nc1ccc(CN2CCS(=O)(=O)CC2)cc1)c1ccc(Cl)cc1,?,–,10µM,–,–,·
C[C@H](NS(=O)(=O)c1ccccc1)C(=O)N1CCN(C(c2ccccc2)c2ccccc2)CC1,·,·,26µM,–,·,·
Cn1c(O)c(N=Nc2ccccc2)c2ccccc21,27µM,–,–,–,–,·
C(=N\Nc1ncnc2sc3c(c12)CCC3)/c1cccs1,–,–,?,–,–,–
O=C(N=c1nc2ccccn2s1)c1ccccc1,0.19µM,?,?,0.13µM,0.89µM,1.8µM
O=C(COC(=O)c1ccccn1)c1ccc(Br)cc1,2.4µM,–,–,–,–,–
O=C(NCCOc1ccccc1)c1ccccc1Cl,8.5µM,0.45µM,?,4.6µM,0.63µM,·
Cc1ccc2c(c1)cc(CN(Cc1ccco1)C(=O)COc1ccccc1)c1nnnn12,–,–,21µM,–,–,–
O=C(Nc1nc(-c2ccco2)c(-c2ccco2)s1)C1CC(=O)N(c2ccc3c(c2)OCCO3)C1 (centres undefined),–,–,?,–,–,–
CC(C)c1ccc(/C=C2\CC/C(=C\C=N\N(C)C)C2=O)cc1,2.39µM,?,?,3.26µM,?,12.6µM

# Bioassay records (PubChem)
